Data from paper PMC4336329 (PLoS ONE, 2015).
The whole screen tested about 310,000 compounds, of which about 14,000 (4.5%) showed an effect of 50% or more. The effect is printed as a negative number. The full list was thinned out, with strong results kept by preference. Where a SMILES comes first, the peptide text is derived from it. The star is where a group is joined. Boc = CC(C)(C)OC(=O)*; OtBu = CC(C)(C)O*

These molecules were tested against human ether-à-go-go-related gene (hERG) potassium channel (human, UniProt Q12809) (assay: primary screen, population patch clamp on CHO cells stably expressing hERG; higher = less effect of the substance).
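Further: peak tail current of the secondary pulse compared with the same well before compound.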

human ether-à-go-go-related gene (hERG) potassium channel, sequence (Q12809 whole entry, looked up): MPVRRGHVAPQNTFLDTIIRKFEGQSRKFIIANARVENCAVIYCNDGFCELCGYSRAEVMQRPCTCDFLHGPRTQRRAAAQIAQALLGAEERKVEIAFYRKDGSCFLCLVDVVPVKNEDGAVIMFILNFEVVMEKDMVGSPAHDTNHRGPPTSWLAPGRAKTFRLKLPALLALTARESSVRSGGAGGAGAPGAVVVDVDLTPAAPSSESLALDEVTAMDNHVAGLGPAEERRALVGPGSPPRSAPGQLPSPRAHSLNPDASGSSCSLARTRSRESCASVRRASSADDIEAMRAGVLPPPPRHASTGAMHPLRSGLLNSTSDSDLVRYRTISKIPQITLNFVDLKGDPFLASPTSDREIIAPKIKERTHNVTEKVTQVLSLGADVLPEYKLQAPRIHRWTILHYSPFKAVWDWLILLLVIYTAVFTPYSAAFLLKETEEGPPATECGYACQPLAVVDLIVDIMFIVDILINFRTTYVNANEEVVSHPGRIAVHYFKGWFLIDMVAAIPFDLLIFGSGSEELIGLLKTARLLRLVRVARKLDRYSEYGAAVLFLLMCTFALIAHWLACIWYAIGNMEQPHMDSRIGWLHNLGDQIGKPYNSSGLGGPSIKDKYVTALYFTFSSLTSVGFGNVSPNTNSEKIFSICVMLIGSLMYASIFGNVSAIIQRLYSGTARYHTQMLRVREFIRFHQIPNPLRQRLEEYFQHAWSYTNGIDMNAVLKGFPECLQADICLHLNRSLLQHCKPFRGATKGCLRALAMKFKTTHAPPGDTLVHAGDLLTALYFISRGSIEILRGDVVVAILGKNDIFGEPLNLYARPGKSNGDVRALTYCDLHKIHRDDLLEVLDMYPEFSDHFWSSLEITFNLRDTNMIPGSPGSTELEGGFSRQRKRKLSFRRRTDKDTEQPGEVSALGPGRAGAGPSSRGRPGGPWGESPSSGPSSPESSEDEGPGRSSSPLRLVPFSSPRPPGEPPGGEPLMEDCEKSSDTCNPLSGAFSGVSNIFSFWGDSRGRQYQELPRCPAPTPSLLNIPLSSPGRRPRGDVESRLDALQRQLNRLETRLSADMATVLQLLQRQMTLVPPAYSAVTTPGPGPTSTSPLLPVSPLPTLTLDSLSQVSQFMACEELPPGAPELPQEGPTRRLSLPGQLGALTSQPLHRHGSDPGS

Row | SMILES | hERG current change (%, negative = inhibition) at 10uM
1 | COc1ccccc1CN1CCCC(N2CCN(c3ccccc3OC)CC2)C1 (stereo not shown) | -11.9%
2 | CCCNC(=O)N1CCC(C(=O)c2cccc(F)c2)CC1 | -10.9%
3 | CCOC(=O)c1c(S(=O)(=O)NCCc2ccco2)c(C)n(C)c1C | -1.25%
4 | Cc1nc2ccc([N+](=O)[O-])cc2c(=O)n1Cc1ccc([N+](=O)[O-])cc1 | -76.8%
5 | Cc1ccc(NC(=O)C2CCCN(c3ncnc4c3nc3n4CCCCC3)C2)cc1Cl (stereo not shown) | -6.39%
6 | COc1c(C)cccc1C(=O)Nc1ccc(N2CCN(S(C)(=O)=O)CC2)cc1 | 5.12%
7 | O=C(NCCCN1CCOCC1)C(=O)NCC1OCCN1S(=O)(=O)c1ccc(F)cc1 (stereo not shown) | -10.2%
8 | Cc1ccn2cc(-c3cccc(NC(=O)c4ccccc4)c3)nc2c1 | -19.6%
9 | Cc1ccc(-c2nc3ccccc3c(=O)n2CCCn2ccnc2)cc1 | -57.7%
10 | O=C(NC1CC(=O)N(c2ccccc2)C1)N1CCN(C(=O)c2ccco2)CC1 (stereo not shown) | -5.77%
11 | COc1ccccc1/C=C1\SC(=O)N(CC(=O)N(C)C2CCS(=O)(=O)C2)C1=O (stereo not shown) | 11.5%
12 | CC(=O)COC(=O)C1=NN(c2ccccc2)C(=O)CC1 | 23.7%
13 | CC(C)(C)c1ccc(S(=O)(=O)N(CCCN2CCOCC2)Cc2cccs2)cc1.O=C(O)C(=O)O | -33.4%
14 | COCCn1c(C)cc(C(=O)CN2C(=O)NC3(CCCCCCC3)C2=O)c1C | -59%
15 | Cc1ccc(NC(=O)COC(=O)c2cc(=O)c3ccccc3o2)cc1F | 12.9%
16 | O=C(CCc1ccc(S(=O)(=O)N2CCCCC2)cc1)c1nnc(-c2ccccc2)o1 | -12.7%
17 | CCC1CCCCN1CCCCOc1cccc(Cl)c1.O=C(O)C(=O)O (stereo not shown) | -72%
18 | CCNC(=O)NC(=O)COC(=O)c1ccccc1SCC(=O)NC(=O)NCC | 3.64%
19 | Cc1ccc(CNC(=O)CNS(=O)(=O)c2ccc3nc(C)sc3c2)cc1 | -64.6%
20 | CCN(CC(=O)NCc1ccc(Cl)cc1)C(=O)CSCC(=O)Nc1ccc(C)cc1 | -77.9%
21 | COc1ccc(NC(=O)C2CCCN2C(=O)NC2CCCCC2)cc1 (stereo not shown) | -2.82%
22 | NS(=O)(=O)c1ccc(CCNC(=O)c2cc(-c3ccco3)nc3ccccc23)cc1 | -58.3%

Row | SMILES | hERG current change (%, negative = inhibition) at 10uM
23 | Cc1ccc(NC(=O)Nc2cnccn2)cc1 | 5.11%
24 | N/C(=N\OC(=O)CCC1CCCCC1)c1cccc([N+](=O)[O-])c1 | -15.1%
25 | O=C(Cn1nc(-c2nn(CC(=O)c3ccccc3)c3[n+]2CCCCC3)[n+]2c1CCCCC2)c1ccccc1.[Br-] | 12.8%
26 | O=C1Cc2ccccc2Sc2ccc(Cl)cc21 | 16%
27 | Cc1ccccc1C(=O)NC1CCN(Cc2nnnn2Cc2ccccc2)CC1 | -47.8%
28 | CC(C)N(CCn1c(SCC(=O)Nc2cccnc2Cl)nc2ccccc2c1=O)C(C)C | -69.7%
29 | Cc1ccc(C(=O)Nc2ccc3c(c2)OCO3)cc1S(=O)(=O)N1CCCCC1 | -18.8%
30 | COc1cccc(Cn2c(=O)oc3ccccc32)c1 | 4.3%
31 | COCc1nnc(NC(=O)c2cc(C(=O)OC)cc([N+](=O)[O-])c2)s1 | -2.76%
32 | CC(NC(=O)C(CC(=O)OC(C)(C)C)NC(=O)OC(C)(C)C)C(N)=O (stereo not shown) (Boc-Asp(OtBu)-Ala-NH2; configuration not given here) | -5.99%
33 | CC(=O)N1CCN(c2ccc([N+](=O)[O-])c(-n3nc(C)cc3C)c2)CC1 | -51.9%
34 | COc1ccc(N2CCN(C(=O)c3ccc4c(c3)OCO4)CC2)cc1 | -21.7%
35 | COc1ccc(NC(=O)n2ncc3cc(Cl)ccc32)cc1OC | 21.3%
36 | COc1ccc(NS(=O)(=O)c2cnc[nH]2)cc1 | 17.4%
37 | O=C(CCCc1ccccc1)c1ccc2c(c1)OCCO2 | -5.25%
38 | CCN(CC)C(=O)N1CCN(c2c([N+](=O)[O-])c(=O)oc3ccccc23)CC1 | -25.7%
39 | COc1ccc(NC(=O)CSc2ccc3nnc(-c4ccccn4)n3n2)cc1 | -20.9%
40 | CC(CCc1ccccc1)NC(=O)c1cccc([N+](=O)[O-])c1 (stereo not shown) | -8.01%
41 | CCOc1ccc(C(O)(c2ccccc2)C(CN2CCCC2)c2ccccc2)cc1.Cl (stereo not shown) | -34%
42 | O=[N+]([O-])c1cc([N+](=O)[O-])c(N2CCCCCC2)cc1NCCO | -13.4%
43 | COc1ccc(NC(=O)CSc2ccc3nnc(-c4ccccn4)n3n2)cc1OC | -18.1%
44 | Cc1ccc(OCc2cc(C(=O)N3CCN(c4ccccc4)CC3)no2)cc1C | -0.317%

Row | SMILES | hERG current change (%, negative = inhibition) at 10uM
45 | Cc1cc(CN(C)Cc2ccc(OCC(O)CN(C)Cc3ccccc3)cc2)on1 (stereo not shown) | -4.84%
46 | CN(C)S(=O)(=O)c1ccc2c(c1)C(=NO)c1cc(S(=O)(=O)N(C)C)ccc1-2 | 14.7%
47 | Cc1cccc(-c2nc3ccccc3c3nncn23)c1 | -12.1%
48 | Cc1ccccc1NN1C(=O)C=CC1=O | -8.26%
49 | NS(=O)(=O)c1cccc(NC(=O)COC(=O)CCc2ccccc2)c1 | 17%
50 | Clc1ccc2c(c1)C(c1ccccc1Cl)=NCc1nnc(N3CCN(CCSc4ccccc4)CC3)n1-2.O.O=C(O)/C=C/C(=O)O | -66.5%
51 | CCOc1ncccc1C(=O)OCC(=O)Nc1cc(S(=O)(=O)N(CC)CC)ccc1C | -42.8%
52 | CC1CCCC(C)N1NC(=S)Nc1ccc(OC(F)F)cc1 (stereo not shown) | -68.3%
53 | CCN(Cc1ccc2c(c1)OCO2)C(=O)CSc1nc(C)nc2sc(C)c(C)c12 | -5.76%
54 | c1ccc(CNc2nc(-c3ccccc3)nc3ccccc23)cc1 | 4.15%
55 | O=C(CSc1nnc(-c2ccccc2)c2ccccc12)NCCN1C(=O)CSC1=O | -27.6%
56 | O=C(Nc1ccc(N2CCN(Cc3ccccc3)CC2)cc1)c1cccnc1 | -14.4%
57 | O=C(Cc1ccccc1)Nc1ccc2oc(-c3ccncc3)nc2c1 | 0.815%
58 | COc1ccc(CC(=O)NCc2ccc(F)cc2)cc1S(=O)(=O)N1CCOCC1 | -8.29%
59 | CC(=O)c1ccccc1NS(=O)(=O)c1cccc2nonc12 | -52.2%
60 | Cc1ccccc1S(=O)(=O)Cc1ccc(C(=O)NCCCN2CCC(C)CC2)o1 | -36.2%
61 | C=CCn1c(NC(=O)c2ccc(Br)o2)c(C(=O)OCC)sc1=S | 37%
62 | COC(=O)C1=C(C(=O)OC)SC2(S1)C(C(=O)OC)=C(C(=O)OC)SC1=C2c2cccc(C)c2NC1(C)C | -51.6%
63 | CCC/C(=N\NC(=O)C1CC1)c1ccc(Br)cc1 | 11.9%
64 | COC(=O)c1ccc(Sc2ccccc2NS(=O)(=O)c2ccc(OC)cc2)nc1 | 9.67%
65 | O=C(O)C#Cc1cccc2ccccc12 | 29.8%
66 | COc1ccc(S(=O)(=O)N(CCCN2CCOCC2)Cc2cccc3ccccc23)cc1 | -48.6%

Row | SMILES | hERG current change (%, negative = inhibition) at 10uM
67 | CCCCNC(=O)CNC(=S)N(CCCN1CCOCC1)Cc1cccs1 | -27.4%
68 | Cc1sc2ncnc(N3CCC(C(=O)Nc4ccc(C#N)c(Cl)c4)CC3)c2c1C | -7.2%
69 | O=C(NCCc1c[nH]c2ccccc12)C1CCN(S(=O)(=O)c2ccc(F)cc2)CC1 | -28.3%
70 | COc1ccc(Cn2ccnc2)cc1[N+](=O)[O-] | -0.186%
71 | COc1c([N+](=O)[O-])c(=O)oc2ccccc12 | 15.4%
72 | O=C(CCN1CCN(c2ccccc2)CC1)N/N=C/c1ccc([N+](=O)[O-])o1 | -73.4%
73 | CCc1ccc(NS(=O)(=O)c2cc3[nH]c(=O)c(=O)[nH]c3cc2C)cc1 | 9.15%
74 | CC(C)(C)NCCCOc1ccc(Cl)cc1C(C)(C)C.O=C(O)C(=O)O | 1.96%
75 | Cc1ccc(NC(=S)N(CCCN2CCC(C)CC2)Cc2ccco2)cc1 | -72%
76 | CC(NC(=O)C1CCN(S(=O)(=O)c2ccc(Br)s2)CC1)c1ccccc1 (stereo not shown) | -0.752%
77 | CCNC(=S)N(CCc1cccc(C)c1)Cc1cc2cc(OC)c(OC)cc2[nH]c1=O | -22.4%
78 | COc1ccc(/C=C2\SC(=O)N(CCNC(=O)Cc3coc4cc(C)ccc34)C2=O)cc1OC | 4.76%
79 | COc1ccc(/C=C(/NC(=O)c2ccco2)C(=O)Nc2ccc(C(=O)O)cc2)cc1 | 9.11%
80 | COc1cc(CNC2CCCC2)cc(Cl)c1OCc1ccccc1F.Cl | -1.44%
81 | Cl.NS(=O)(=O)c1ccc(CCNCc2cc(Br)ccc2OCc2ccccc2)cc1 | -71.8%
82 | COCCn1c(SCC(=O)N(C(C)C)C(C)C)nnc1-c1cc2ccccc2cc1O | -15.8%
83 | O=C(NCc1ccccc1)/C(=C/c1ccc([N+](=O)[O-])cc1)NC(=O)c1ccco1 | -62.7%
84 | O=C(CN1CCN(C(=O)c2cccs2)CC1)Nc1ccc(Br)cc1 | -71.8%
85 | Cc1cccc(OCC(=O)Nc2ccc(NC(=O)c3ccco3)c(C)c2)c1 | -15.3%
86 | Cc1ccccc1-c1nc(CS(=O)CC(=O)NCc2ccccc2)c(C)o1 (stereo not shown) | -21%
87 | Cc1ccccc1NC(=O)c1csc2c1CCCC2 | -20.9%
88 | O=C(NCc1ccco1)c1cccc(S(=O)(=O)N2CCCCC2)c1 | -24.7%
